Experimental findings from the supplement of paper PMC7057948, “A genome-wide approach for identification and characterisation of metabolite-inducible systems” (Nature Communications, 2020) are described below.
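Note: RFP excited at 585 nm with emission read at 620 nm, culture medium blanks subtracted from fluorescence and absorbance prior to normalisation.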

For the test, the system named is HpdA/P_H16_RS24175 L-tyrosine biosensor (pEH158). Description: relative induction of RFP reporter vs primary effector (background-corrected); higher = stronger activation of the biosensor. The note with it: inducer concentration 5 mM; 6 h; Cupriavidus necator H16; minimal medium + 0.4% gluconate. As for the experimental part:
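C. necator H16 strains, each carrying one of 21 transcription factor/inducible promoter–mRFP biosensor plasmids, were grown in minimal medium in 96-well plates (robotic platform). Each was exposed to 46 structurally or metabolically related compounds at 5 mM at 30 °C. OD-normalised RFP fluorescence was read 6 h later and expressed as relative induction (%) = 100 × (FL compound − FL uninduced)/(FL primary inducer − FL uninduced); mean of n=4.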
Take `Oc1ccccc1` [phenol]: the “relative induction of RFP reporter” value is -0.0814%.
In the case of `O=c1[nH]cnc2nc[nH]c12` [hypoxanthine], the “relative induction of RFP reporter” value was -0.0963%.
`O=C(O)C(O)C(=O)O` [tartronic acid]: the “relative induction of RFP reporter” value was -0.0907%.
To `O=C(O)[C@@H](O)[C@@H](O)[C@H](O)[C@@H](O)C(=O)O` [glucarate] belongs -0.0077%.
